Experimental data taken from the supplement of paper PMC6555819.

What was measured:
Test in all cases: PBM binding z-score (relative to random genomic background probes); higher = stronger binding; sequences stand for … in GC…GCGATTGACAGCGTAGAATGAAGG
[1] = test system: FXR:RXRa (NR concentration 270 nM, RXRa partner concentration 90 nM)
Method in brief: (§1)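 Custom Agilent 4×180K protein-binding microarrays carried double-stranded probes, each with a 34-nt variable region. These regions held direct-repeat seeds, single-nucleotide variants, half-site ablations and random human genomic background sequences. Ligand-free nuclear receptor dimers were incubated on the arrays for 1 h, antibodies against each partner (one per run) detected binding, and scanned fluorescence was regression-normalized. Binding z-scores take the random background probes as reference.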

[2] = test system: LXRa:RXRa (NR concentration 270 nM, RXRa partner concentration 90 nM)
Method in brief: as §1

[3] = test system: LXRa homodimer (NR concentration 270 nM)
Method in brief: as §1

[4] = test system: LXRb:RXRa (NR concentration 270 nM, RXRa partner concentration 90 nM)
Method in brief: as §1

[5] = test system: LXRb homodimer (NR concentration 270 nM)
Method in brief: as §1

[6] = test system: PPARa:RXRa (NR concentration 270 nM, RXRa partner concentration 90 nM)
Method in brief: as §1

[7] = test system: PPARg:RXRa (NR concentration 180 nM, RXRa partner concentration 90 nM)
Method in brief: as §1

[8] = test system: PPARg:RXRa 270nM:90nM, anti-RXR (NR concentration 270 nM, RXRa partner concentration 90 nM)
Method in brief: as §1

[9] = test system: PPARg:RXRa 30nM:10nM, anti-RXR (NR concentration 30 nM, RXRa partner concentration 10 nM)
Method in brief: as §1

[10] = test system: PPARg:RXRa 90nM:30nM, anti-RXR (NR concentration 90 nM, RXRa partner concentration 30 nM)
Method in brief: as §1

[11] = test system: PPARg:RXRa DBDmut IVT, anti-RXR (DBD mutation: RXRa K156A/R161A, NR concentration 270 nM, RXRa partner concentration 90 nM)
Method in brief: as §1

[12] = test system: PPARg:RXRa IVT, anti-PPARg (NR concentration 270 nM, RXRa partner concentration 90 nM)
Method in brief: as §1

[13] = test system: PPARg DBDmut:RXRa IVT, anti-PPARg (DBD mutation: PPARg1 K132A/R137A, NR concentration 270 nM, RXRa partner concentration 90 nM)
Method in brief: as §1

[14] = test system: PPARg DBDmut IVT, anti-PPARg (DBD mutation: PPARg1 K132A/R137A, NR concentration 270 nM)
Method in brief: as §1

[15] = test system: PPARg homodimer (NR concentration 180 nM)
Method in brief: as §1

[16] = test system: PXR:RXRa (NR concentration 270 nM, RXRa partner concentration 90 nM)
Method in brief: as §1

[17] = test system: PXR homodimer (NR concentration 270 nM)
Method in brief: as §1

[18] = test system: RARa:RXR (NR concentration 270 nM, RXRa partner concentration 90 nM)
Method in brief: as §1

[19] = test system: RARa homodimer (NR concentration 270 nM)
Method in brief: as §1

[20] = test system: RARb:RXRa (NR concentration 270 nM, RXRa partner concentration 90 nM)
Method in brief: as §1

Row | Sequence | PBM binding z-score [1] | PBM binding z-score [2] | PBM binding z-score [3] | PBM binding z-score [4] | PBM binding z-score [5] | PBM binding z-score [6] | PBM binding z-score [7] | PBM binding z-score [8] | PBM binding z-score [9] | PBM binding z-score [10] | PBM binding z-score [11] | PBM binding z-score [12] | PBM binding z-score [13] | PBM binding z-score [14] | PBM binding z-score [15] | PBM binding z-score [16] | PBM binding z-score [17] | PBM binding z-score [18] | PBM binding z-score [19] | PBM binding z-score [20]
1 | CGTCAAAGTTCAAGGTAACATAACAGAAAGCAGC | 6.08 | 5.39 | 2.7 | 3.37 | 1.22 | 4.67 | 4.56 | 5.16 | 2.16 | 3.9 | 0.0346 | 2.06 | 0.987 | 0.494 | 2.78 | 4.26 | 2.87 | 3.65 | 1.23 | 5.13
2 | ACTATTAGTTGAGACGAGGGCAACCAATAGGTTG | 0.56 | 0.143 | -0.167 | 0.143 | -0.0545 | 0.282 | 0.647 | 0.464 | 0.235 | 0.58 | 0.183 | 0.992 | 0.202 | 0.799 | 0.0729 | 1.75 | 0.385 | 1.5 | 0.723 | 1.09
3 | TCGAGTAGGTTAGGCGGGGCATTCAGCCAACATA | 0.223 | 0.211 | -0.616 | 0.946 | 0.912 | 0.687 | -0.0188 | 0.886 | 0.825 | 0.705 | 1.73 | 1.84 | 0.466 | 0.361 | -0.143 | 0.191 | -0.273 | 0.0737 | -0.554 | 0.48
4 | TCATATAGGTAATACAGTTGAAAGTCGGCATCTA | 1.56 | 1.24 | 0.63 | 1.2 | 0.422 | 1.56 | 1.32 | 2.56 | 4.01 | 3.39 | 4.07 | 2.33 | 1.55 | 1.26 | 1.26 | 1.11 | 0.75 | 1.51 | 2.05 | 0.685
5 | CCAACTGGGCCATCAGGTCATTGATATCAACGTT | 1.54 | 0.836 | 0.987 | 1.56 | -0.441 | 2.73 | 2.9 | 3.63 | 1.38 | 3.04 | 5.15 | 4.92 | -0.74 | 0.0786 | 1.32 | 1.59 | 0.906 | 1.67 | 0.182 | 2.05
6 | ATCTCGAGGTAACCAAGTTCAGTGAATGCCGAAC | 0.65 | 1.14 | 0.25 | 0.608 | -0.105 | 1.25 | 0.211 | 0.361 | -0.167 | 0.304 | 0.433 | 1.72 | 0.594 | 0.0274 | -0.0303 | 3.06 | 2.57 | 1.04 | -0.305 | 1.5
7 | TCTCGGAGGACTCGAAGGTCAGAGCTTTCCAGAG | 0.838 | 0.984 | -0.429 | 0.814 | -1.14 | 1.46 | -0.316 | 1.24 | 2 | 1.38 | 1.45 | 0.0197 | -0.446 | -1.86 | 0.353 | 1.04 | -0.316 | 1.48 | -1.07 | 2.17
8 | CCTACTGGGCCGAAGGTCATTGATTCCAATGCTC | 2.23 | 2.47 | 1.02 | 2.44 | -0.461 | 4.85 | 9.28 | 9.02 | 8.18 | 10.3 | 1.48 | 5.21 | -0.502 | -0.797 | 1.81 | 2.9 | 0.597 | 3.05 | 0.247 | 2.88
9 | CTCGAAAGGTCGGTTGAGGTGGGTATACGGATAA | 2.11 | 1.35 | 0.0862 | 1.31 | 0.332 | 2.36 | 0.284 | 0.726 | 0.0658 | 0.243 | -0.182 | 0.818 | -0.122 | -0.109 | 1.13 | 2.08 | 0.36 | 1.53 | 0.507 | 2.99
10 | ACTTACGGGTCAATGAGGTTATAGCACGCGTATA | 5.51 | 4.96 | 0.962 | 4.08 | 1.04 | 5.25 | 4.45 | 4.61 | 2.44 | 3.5 | 3.32 | 3.66 | 1.87 | 1.58 | 1.79 | 4.89 | 2.68 | 4.53 | 1.1 | 3.86
11 | GCTGCTAGGTCAGCTTGGTCAGCTAACGGGTACG | 1.35 | 0.704 | -0.534 | 0.334 | 0.0113 | 1.22 | 0.479 | 0.718 | -0.549 | -0.0941 | 3.14 | 2.46 | -1.08 | -1.08 | 0.887 | 0.168 | -0.979 | 0.718 | -0.683 | 3.29
12 | CCGAGTAGGTTATGCGGCATTCAGGCAACGGTGA | -0.091 | 0.00702 | -0.177 | -0.0522 | -0.569 | 0.802 | 0.774 | 1.06 | -0.439 | 0.685 | 2.82 | 2.03 | -1.08 | -0.567 | 0.671 | -0.0535 | 0.0083 | 0.343 | 0.296 | 0.464
13 | CCTCGGAGGACAACGGGAGGTCAGAGCTGCCAGA | 1.17 | 2.32 | 1.9 | 1.52 | -0.594 | 2.1 | 0.336 | 0.563 | -0.741 | -0.147 | -0.505 | 0.451 | -1.39 | -1.24 | 2.26 | 2.45 | 0.352 | 2.8 | 0.367 | 2.92
14 | TAGCCTACGTCATTGGGCCAGTATAGTACGCATC | -0.593 | -0.86 | -0.485 | -0.66 | -0.257 | -0.37 | 0.495 | -0.589 | -0.293 | -0.205 | -0.24 | 0.164 | -0.121 | -0.0205 | -0.852 | -0.757 | -0.796 | -0.734 | -0.851 | -0.413
